Hit rate of the full screen: of about 9,900 compounds, about 90 (0.9%) were called active. Not shown: some 2% with an inconclusive outcome.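 How the source made its calls: active means mean normalized replicate activity at least 50 and at least half of replicates each reaching 50; inconclusive means only one of the two criteria met; inactive means neither criterion met.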 This excerpt belongs to a sample that is enriched for actives.

The assay in a line: YAP1 pathway inhibitors via CTGF transcript, primary screen, DLD1 colon cancer cells, RT-qPCR, single point (AID 743449).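 Further: 0% = neutral control wells and 100% = dasatinib control wells; higher means stronger suppression of CTGF expression like dasatinib.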 The settings on record: DLD1 CTGF mRNA qPCR, 24 h; at 12.5 µM; active compounds read high. In general terms: Real-time PCR tracks product formation cycle by cycle.
As a reminder, the inhibition is the relative decrease from the control value, in per cent. `O=C(c1cccc(F)c1)N1CCCCN2[C@H](CO)[C@@H](c3ccc(C#CC4(O)CCCC4)cc3)[C@@H]2C1`: the inhibition was -4.53% (inactive).

For the compound `CO[C@@H](CN(C)S(=O)(=O)c1ccc(C)cc1)[C@@H](C)CN([C@H](C)CO)S(=O)(=O)c1cccc(Cl)c1`, the inhibition was 74.7% (active).

Regarding `C[C@@H]1CN([C@@H](C)CO)C(=O)c2cccc(NC(=O)c3nc4ccccc4s3)c2O[C@H]1CN(C)C(=O)Nc1ccc2c(c1)OCO2`, the inhibition is 52.6% (active).

Consider `CN1C(=O)c2cc(NC(=O)c3cccc(Cl)c3)ccc2OC[C@H]2O[C@@H](CC(=O)NC3CCCCC3)CC[C@H]21`, for which the inhibition is 19.3% (inactive).

On to `C[C@@H]1CN([C@@H](C)CO)C(=O)c2ccccc2-c2ccccc2CO[C@@H]1CN(C)Cc1ccc(Oc2ccccc2)cc1`, for which the inhibition is 44.4% (inactive).

`C[C@H]1CC=CC[C@H](c2cccc(Cl)c2)NC(=O)[C@@H](Cc2ccccc2)N(C)C(=O)c2ccccc2O1` (mixture of isomers): the inhibition is -83.3% (inactive).

In the case of `CCC(=O)N1C[C@@H](C)[C@@H](OC)CN(C)C(=O)c2cc(NC(=O)Nc3ccc(Cl)cc3)ccc2OC[C@H]1C`, the inhibition was -27.4% (inactive).

For `O=C(C[C@@H]1C=C[C@@H](NC(=O)c2ccncc2)[C@H](CO)O1)NCC1CC1`, the inhibition was 15.8% (inactive).

Take `O=C(Nc1ccc(-c2ccccc2)cc1)[C@H]1[C@H](CO)[C@H]2Cn3c(cccc3=O)[C@H]2N1CC1CCOCC1`: the inhibition is 14.4% (inactive).

In the case of `O=C(C1CCOCC1)N1CC2(C1)[C@H](c1ccccc1)[C@@H](CO)N2C(=O)CC1CC1`, the inhibition was -35.8% (inactive).

As to `CO[C@@H](CN(C)S(=O)(=O)c1cccc(Cl)c1)[C@H](C)CN(C(=O)Nc1ccccc1F)[C@H](C)CO`, the inhibition is -17% (inactive).

Consider `COc1ccc(-c2ccc([C@H]3[C@H](CO)N4C(=O)CN(Cc5ccccc5)C[C@@H]34)cc2)cc1`, for which the inhibition was -9.55% (inactive).

In the case of `C[C@H](CO)N1C[C@H](C)[C@H](CN(C)C(=O)Nc2ccc(-c3ccccc3)cc2)OCc2ccccc2-c2ccccc2C1=O`, the inhibition was 28.1% (inactive).

For `CNC[C@@H]1OCCCC[C@H](C)Oc2ccc(NS(=O)(=O)c3ccc(F)cc3)cc2C(=O)N([C@@H](C)CO)C[C@H]1C`, the inhibition was -4.63% (inactive).

Turning to `C[C@@H]1CCCCO[C@H](CN(C)Cc2ccncc2)[C@H](C)CN([C@H](C)CO)C(=O)c2cc(NC(=O)Cc3ccccc3)ccc2O1`, the inhibition was 7.17% (inactive).

Take `C[C@@H]1CN([C@H](C)CO)C(=O)CCCn2nncc2CO[C@H]1CN(C)Cc1ccc(C(=O)Nc2ccccc2N)cc1`: the inhibition was -132% (inactive).

Consider `C[C@H](CO)N1C[C@H](C)[C@@H](CN(C)Cc2cccc(C(F)(F)F)c2)OCc2cnnn2CCCC1=O`, for which the inhibition was -35.1% (inactive).

In the case of `COc1cccc(-c2ccc([C@H]3[C@H](C#N)N(C(=O)Cc4ccncc4)[C@H]3CO)cc2)c1`, the inhibition was -33.7% (inactive).

Consider `CCS(=O)(=O)Nc1ccc2c(c1)C(=O)N(C)C[C@H](OC)[C@H](C)CN(C(=O)c1ccc3c(c1)OCO3)[C@@H](C)CO2`, for which the inhibition is -9.16% (inactive).

With `COc1ccc2c3c(n(C)c2c1)[C@@H](CO)N(C(C)=O)CC31CN(S(=O)(=O)c2ccccc2)C1`, the inhibition is 1.07% (inactive).

Regarding `CN1CCN(C(=O)C[C@H]2CC[C@H]3[C@@H](COc4ccc(NC(=O)C5CCOCC5)cc4C(=O)N3C)O2)CC1`, the inhibition was -56% (inactive).

As for `CO[C@@H](CN(C)Cc1cc(F)ccc1F)[C@@H](C)CN([C@H](C)CO)S(=O)(=O)c1ccc(C)cc1`, the inhibition is 14.9% (inactive).

As to `COc1ccc(NC(=O)N(C)C[C@@H]2Oc3c(NC(=O)CCCCCC(=O)Nc4ccccc4N)cccc3C(=O)N([C@@H](C)CO)C[C@H]2C)cc1`, the inhibition was 1.84% (inactive).

Regarding `CCCC#Cc1ccc([C@@H]2[C@H]3CN(S(=O)(=O)c4ccccc4C)CC(=O)N3[C@H]2CO)cc1`, the inhibition is 26.1% (inactive).

Turning to `C[C@@H]1CN([C@H](C)CO)C(=O)c2cccc(NC(=O)c3nc4ccccc4s3)c2O[C@H]1CN(C)C(=O)Nc1ccc2c(c1)OCO2`, the inhibition was 73% (active).

In the case of `O=C(C1CCOCC1)N1C[C@H]2[C@@H](c3ccccc31)[C@H](CO)N2C(=O)Cc1ccccn1`, the inhibition was -3.22% (inactive).

Consider `C[C@H]1CN([C@@H](C)CO)C(=O)c2cc(C#Cc3ccccc3)cnc2O[C@H]1CN(C)C(=O)c1ccccc1`, for which the inhibition was 65.3% (active).

In the case of `CCCN1C[C@H](C)[C@H](OC)CN(C)C(=O)c2ccc(NS(=O)(=O)c3cn(C)cn3)cc2OC[C@H]1C`, the inhibition is -8.06% (inactive).

As to `O=C(Nc1ccccc1)[C@@H]1[C@@H](CO)[C@@H]2Cn3c(cccc3=O)[C@H]1N2C(=O)c1ccc(F)cc1`, the inhibition was 51.2% (active).

With `Cc1cccc(S(=O)(=O)N[C@@H]2CC[C@@H](CCNC(=O)Nc3cc(F)ccc3F)O[C@H]2CO)c1`, the inhibition was -12.4% (inactive).

For `CCS(=O)(=O)Nc1ccc2c(c1)C(=O)N(C)[C@H]1CC[C@H](CC(=O)N3CCN(C)CC3)O[C@H]1CO2`, the inhibition is 51.4% (active).

Turning to `O=C(C[C@H]1C[C@@H]2c3cc(NC(=O)C4CCC4)ccc3O[C@@H]2[C@H](CO)O1)NC1CCCC1`, the inhibition is -3.69% (inactive).

Consider `C[C@H](CO)N1C[C@H](C)[C@H](CN(C)C(=O)c2cc(-c3ccccc3)on2)OCc2cnnn2CCCC1=O`, for which the inhibition was 29.3% (inactive).

For `C/C=C/c1ccc([C@@H]2[C@@H](C#N)N(c3nc(CC)cs3)[C@@H]2CO)cc1`, the inhibition was 44.5% (inactive).

Take `CCCC(=O)Nc1ccc2c(c1)C(=O)N(C)C[C@H](OC)[C@@H](C)CN(Cc1ccc(F)cc1)[C@H](C)CO2`: the inhibition was -14.1% (inactive).

With `C[C@H]1CN([C@@H](C)CO)C(=O)c2cc(NS(=O)(=O)c3cn(C)cn3)ccc2O[C@H]1CN(C)S(=O)(=O)c1ccc(F)cc1`, the inhibition is -21.9% (inactive).

Regarding `Cc1ccc(S(=O)(=O)N2CC[C@@H]3[C@H]2c2cc(-c4cccc(C(=O)N(C)C)c4)ccc2N[C@@H]3CO)cc1`, the inhibition was 68.4% (active).

Take `CO[C@@H](CN(C)S(=O)(=O)c1ccc(C)cc1)[C@H](C)CN([C@H](C)CO)S(=O)(=O)c1cccc(Cl)c1`: the inhibition was 93.3% (active).

With `CO[C@H](CN(C)S(=O)(=O)c1ccc(C)cc1)[C@@H](C)CN([C@@H](C)CO)S(=O)(=O)c1cccc(Cl)c1`, the inhibition is 6.82% (inactive).

These data come from PubChem BioAssay AID743449 (Broad Institute, 2014).
